Experimental data as given in PubChem BioAssay (NCATS).
Results filed as inconclusive are left out. Calls of active or inactive are those of the source. Calls come from the whole dose curve; as a rule, active = well fitted curve in the direction sought with a large enough effect; inconclusive = small, poorly fitted or top-dose-only effect, or another doubt; inactive = no such curve, though single readings can be large; an effect the other way counts as inactive or inconclusive.

Assays:
[1] = qHTS for differential inhibitors of proliferation of Plasmodium falciparum line 7G8 (AID 1815);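 note: potency is the fitted concentration of half-maximal effect; parasite growth measured after three days of incubation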
[2] = qHTS for differential inhibitors of proliferation of Plasmodium falciparum line GB4 (AID 1816); conditions: Potency: Plasmodium falciparum GB4 proliferation inhibition;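 note: potency is the fitted concentration of half-maximal effect; parasite growth measured after 72 h incubation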
[3] = qHTS for differential inhibitors of proliferation of Plasmodium falciparum line 3D7 (AID 1876); note: potency is the fitted concentration of half-maximal effect
[4] = qHTS for differential inhibitors of proliferation of Plasmodium falciparum line D10 (AID 1877);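 note: potency is the fitted concentration of half-maximal effect; parasites grown with compound for 72 h before DNA staining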
[5] = qHTS for differential inhibitors of proliferation of Plasmodium falciparum line Dd2 (AID 1882); conditions: Potency: Plasmodium falciparum Dd2 proliferation inhibition;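 note: series mostly up to about 29 µM; compound exposure of 72 h on infected erythrocytes; nearly all actives have a fitted effect of over 65% in size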
Outline: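 SYBR Green I DNA fluorescence read-out, ex 485/em 535 nm. Signals were normalized to 0.29 uM artemisinin and DMSO wells, then corrected using vehicle-only plates flanking each stack. Parasite growth ran 72 h in erythrocytes before lysis.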

[6] = qHTS for differential inhibitors of proliferation of Plasmodium falciparum line W2 (AID 1883); conditions: Potency: Plasmodium falciparum W2 proliferation inhibition;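 note: potency is the fitted concentration of half-maximal effect; parasites grown with compound for 72 h before lysis and staining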
[7] = qHTS for differential inhibitors of proliferation of Plasmodium falciparum line HB3 (AID 1886); conditions: Potency: Plasmodium falciparum HB3 proliferation inhibition;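 note: potency is the fitted concentration of half-maximal effect; parasites grown with compound for 72 h before SYBR Green readout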
[8] = target: Ferritin light chain (Equus caballus) (UniProt P02791); experiment: qHTS Validation Assay for Identification of Novel General Anesthetics (AID 2323); note: series mostly up to about 77 µM
Outline: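 Fluorescence at 535 nm (excitation 380 nm) reported loss of 1-AMA binding to horse-spleen apoferritin (10 uM) in PBS with 50% saturated 1-aminoanthracene, after 10 min room-temperature incubation with compound; values from Hill fits of normalized response.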

[9] = target: ATP-dependent DNA helicase Q1 (Homo sapiens) (UniProt P46063); experiment: qHTS Validation Assay for Inhibitors of RecQ-Like Dna Helicase 1 (RECQ1) (AID 2353)
Outline: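 50 nM RECQ1T1 preincubated 15 min with compound in Tris pH 8.0 buffer with MgCl2, DTT, Tween-20 and 2.5 ug/ml poly(dI-dC); started with 200 nM TAMRA/BHQ-2 forked duplex and 2 mM ATP. Unwinding read as fluorescence (525/598 nm), two reads 2 h apart.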

[10] = target: RecQ-like DNA helicase BLM (Homo sapiens) (UniProt P54132); experiment: qHTS Validation Assay for Inhibitors of Bloom's syndrome helicase (BLM) (AID 2364)
Outline: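 BLM 50 nM in 25 mM Tris-HCl pH 8.0, 5 mM NaCl, 2 mM MgCl2, 1 mM DTT, 0.01% Tween-20, 2.5 ug/ml poly(dI-dC); 15 min cpd preinc, RT. Start: 200 nM forked DNA + 2 mM ATP (final). TAMRA read, 2 reads 2 h apart.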

[11] = Validation screen for small molecules that induce DNA re-replication in MCF 10A normal breast cells (AID 463097); note: nearly all actives have a fitted effect of over 60% in size
Outline: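 Image-based qHTS: normal breast cells are incubated with compound for 48 hr, stained with Hoechst, and scanned for total nuclear fluorescence. Compounds raising the fraction of nuclei with elevated DNA content count as re-replication inducers.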

[12] = Quantitative high throughput screen for delayed death inhibitors of the malarial parasite plastid, 96 hour incubation (AID 488745); note: potency is the fitted concentration of half-maximal effect; nearly all actives have a fitted effect of over 70% in size
Outline: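 P. falciparum carrying an integrated firefly luciferase reporter, grown in erythrocytes (2% hematocrit, 0.1% parasitemia final) in RPMI 1640/0.5% Albumax, was exposed to compound for 96 h (two generations) at 37 C, 5% CO2. Luminescence decrease indicated growth inhibition.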

[13] = Quantitative high throughput screen for delayed death inhibitors of the malarial parasite plastid, 48 hour incubation (AID 488752); note: potency is the fitted concentration of half-maximal effect; nearly all actives have a fitted effect of over 65% in size
Outline: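 Erythrocytes infected with P. falciparum carrying an integrated firefly luciferase reporter (2% hematocrit, 0.1% parasitemia final) were exposed to compounds in RPMI 1640/0.5% Albumax for 48 h at 37 C, 5% CO2. Growth inhibition was scored as reduced luminescence.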

[14] = target: M-phase phosphoprotein 8 (Homo sapiens) (UniProt Q99549); experiment: qHTS Validation Assay for Inhibitors for MPP8 Chromodomain Interactions with Methylated Histone Tails (AID 488949);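 note: 50 nM MPP8 with 50 nM peptide preformed then compounds added for 30 min; AlphaScreen signal from MPP8 chromodomain bound to biotinylated H3K9me3 peptide; top concentration of the series differs between compounds; nearly all actives have a fitted effect of over 55% in size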
Outline: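 50 nM MPP8 + 50 nM b-H3K9me3 peptide, PBS pH 7.4/0.01% Tween-20, 30 min RT; + cpd 30 min RT; + AlphaScreen donor/Ni-chelate acceptor beads 10 ug/mL final, 30 min dark; luminescence read.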

[15] = target: Transient receptor potential cation channel subfamily V member 1 (Homo sapiens) (UniProt Q8NER1); experiment: HTS Assay for Compounds that Act as Enhancers of the Vanilloid Receptor 1 (AID 488979)
Outline: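 TRPV1-expressing cells loaded with Fluo-8 calcium dye; compounds added and calcium influx read kinetically for 3 min (agonist phase), then capsaicin at EC20 added and read 2 min more for enhancement. Fluorescence ex 480/em 520 nm.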

[16] = target: Galactokinase (Homo sapiens) (UniProt P51570); experiment: qHTS Validation Assay for Inhibitors of Human Galactokinase (GALK) (AID 493189)
Outline: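 5 nM GALK / 100 uM galactose / 35 uM ATP, 20 mM HEPES pH8.0, 5 mM MgCl2, 60 mM NaCl, 1 mM DTT, 0.01% BSA (final). RT 1 h; Kinase-Glo Plus luminescence.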

[17] = Validation screen for small molecules that induce DNA re-replication in SW480 colon adenocarcinoma cells (AID 504364)
Outline: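 SW480 cells seeded at 250 per well were exposed to compound or DMSO for 48 hr at 37 C, 5% CO2, then stained with Hoechst for 40 min. DNA content per nucleus was imaged (405 nm ex, 500-530 nm em).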

[18] = target: DNA dC->dU-editing enzyme APOBEC-3G (Homo sapiens) (UniProt Q9HC16); experiment: qHTS for inhibitors of Vif-A3G interactions: Validation (AID 588379)
Outline: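 HeLa cells stably expressing Vif and A3G-eYFP, 700 cells/well, incubated overnight at 37 deg C, then exposed to compound overnight at 37 deg C. Inhibition of Vif-mediated degradation read as increased yellow fluorescence (Ex 488/Em 500-530) by laser-scanning cytometry.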

[19] = tested on: Zika virus NS2B-NS3 protease; experiment: Primary screen GU AMC qHTS for Zika virus inhibitors (AID 1347154); note: nearly all actives have a fitted effect of over 70% in size
Outline: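 Unlinked Zika NS2B hydrophilic domain/NS3 protease domain noncovalent complex (25 nM final) in 10 mM Tris-HCl pH 8.0, 0.01% Tween 20, with AMC peptide substrate. Fluorescence (ex 340, em 450 nm) change over 15 min, room temperature; percent inhibition fitted to 4-parameter Hill equation.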

[20] = Primary qHTS for small molecule stabilizers of the endoplasmic reticulum resident proteome: Secreted ER Calcium Modulated Protein (SERCaMP) assay (AID 1508630)
Outline: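 GLuc-SERCaMP-expressing SH-SY5Y cells, pretreated 16 h with compound, are challenged with thapsigargin to empty ER calcium stores; after 4 h, coelenterazine is added directly to the medium and luminescence is imaged.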

Measured: Potency

Chain of DNA dC->dU-editing enzyme APOBEC-3G (Homo sapiens) (Q9HC16 whole entry, looked up): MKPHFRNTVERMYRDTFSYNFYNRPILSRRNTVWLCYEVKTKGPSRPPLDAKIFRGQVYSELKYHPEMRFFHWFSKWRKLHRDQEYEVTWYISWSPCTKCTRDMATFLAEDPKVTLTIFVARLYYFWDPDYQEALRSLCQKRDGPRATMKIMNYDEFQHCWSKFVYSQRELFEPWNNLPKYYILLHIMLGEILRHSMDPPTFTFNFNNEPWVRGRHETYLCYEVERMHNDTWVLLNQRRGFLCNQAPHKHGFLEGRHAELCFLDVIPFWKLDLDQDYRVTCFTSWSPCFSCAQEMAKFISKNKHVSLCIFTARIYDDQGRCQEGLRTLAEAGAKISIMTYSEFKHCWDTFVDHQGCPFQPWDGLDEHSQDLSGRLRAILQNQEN
Chain of Ferritin light chain (Equus caballus) (P02791 2-175 limits assumed): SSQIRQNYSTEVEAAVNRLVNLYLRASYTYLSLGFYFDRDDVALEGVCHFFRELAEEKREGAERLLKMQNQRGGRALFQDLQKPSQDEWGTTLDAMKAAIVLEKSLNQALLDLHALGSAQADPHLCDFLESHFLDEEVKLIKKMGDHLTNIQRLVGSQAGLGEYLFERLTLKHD
Chain of Galactokinase (Homo sapiens) (P51570 whole entry, looked up): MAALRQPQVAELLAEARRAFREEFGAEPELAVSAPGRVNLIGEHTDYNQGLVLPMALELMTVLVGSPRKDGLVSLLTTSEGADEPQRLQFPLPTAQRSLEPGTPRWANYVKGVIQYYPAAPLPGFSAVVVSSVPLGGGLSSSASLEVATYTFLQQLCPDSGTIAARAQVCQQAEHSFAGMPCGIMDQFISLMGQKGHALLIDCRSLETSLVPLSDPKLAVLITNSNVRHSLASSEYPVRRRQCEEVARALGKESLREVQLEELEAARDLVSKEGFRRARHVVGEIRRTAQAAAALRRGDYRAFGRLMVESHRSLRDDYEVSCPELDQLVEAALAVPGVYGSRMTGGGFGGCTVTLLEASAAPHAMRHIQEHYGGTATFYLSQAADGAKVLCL
Chain of M-phase phosphoprotein 8 (Homo sapiens) (Q99549 whole entry, looked up): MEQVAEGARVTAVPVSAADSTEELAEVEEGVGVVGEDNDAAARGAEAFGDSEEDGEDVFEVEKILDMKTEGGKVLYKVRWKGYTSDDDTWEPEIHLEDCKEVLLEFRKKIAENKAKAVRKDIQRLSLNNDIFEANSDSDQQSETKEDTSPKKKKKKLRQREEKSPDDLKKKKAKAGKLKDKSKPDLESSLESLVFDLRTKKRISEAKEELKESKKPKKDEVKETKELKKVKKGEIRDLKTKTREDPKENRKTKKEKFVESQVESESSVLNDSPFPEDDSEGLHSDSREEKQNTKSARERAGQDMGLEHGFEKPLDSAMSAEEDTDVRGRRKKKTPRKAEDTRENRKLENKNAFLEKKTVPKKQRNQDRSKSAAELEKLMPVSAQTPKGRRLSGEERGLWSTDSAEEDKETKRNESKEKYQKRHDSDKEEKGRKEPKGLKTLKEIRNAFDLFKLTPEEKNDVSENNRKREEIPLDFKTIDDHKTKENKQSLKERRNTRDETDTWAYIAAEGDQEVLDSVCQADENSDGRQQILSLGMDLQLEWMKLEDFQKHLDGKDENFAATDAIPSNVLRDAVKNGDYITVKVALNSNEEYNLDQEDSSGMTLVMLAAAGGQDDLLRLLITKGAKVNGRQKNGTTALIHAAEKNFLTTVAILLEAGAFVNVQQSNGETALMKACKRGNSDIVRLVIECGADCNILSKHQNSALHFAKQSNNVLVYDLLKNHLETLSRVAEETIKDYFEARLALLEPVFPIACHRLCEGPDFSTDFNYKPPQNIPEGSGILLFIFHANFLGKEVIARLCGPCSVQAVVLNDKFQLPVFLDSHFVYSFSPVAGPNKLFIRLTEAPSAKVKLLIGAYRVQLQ
Chain of Transient receptor potential cation channel subfamily V member 1 (Homo sapiens) (Q8NER1 whole entry, looked up): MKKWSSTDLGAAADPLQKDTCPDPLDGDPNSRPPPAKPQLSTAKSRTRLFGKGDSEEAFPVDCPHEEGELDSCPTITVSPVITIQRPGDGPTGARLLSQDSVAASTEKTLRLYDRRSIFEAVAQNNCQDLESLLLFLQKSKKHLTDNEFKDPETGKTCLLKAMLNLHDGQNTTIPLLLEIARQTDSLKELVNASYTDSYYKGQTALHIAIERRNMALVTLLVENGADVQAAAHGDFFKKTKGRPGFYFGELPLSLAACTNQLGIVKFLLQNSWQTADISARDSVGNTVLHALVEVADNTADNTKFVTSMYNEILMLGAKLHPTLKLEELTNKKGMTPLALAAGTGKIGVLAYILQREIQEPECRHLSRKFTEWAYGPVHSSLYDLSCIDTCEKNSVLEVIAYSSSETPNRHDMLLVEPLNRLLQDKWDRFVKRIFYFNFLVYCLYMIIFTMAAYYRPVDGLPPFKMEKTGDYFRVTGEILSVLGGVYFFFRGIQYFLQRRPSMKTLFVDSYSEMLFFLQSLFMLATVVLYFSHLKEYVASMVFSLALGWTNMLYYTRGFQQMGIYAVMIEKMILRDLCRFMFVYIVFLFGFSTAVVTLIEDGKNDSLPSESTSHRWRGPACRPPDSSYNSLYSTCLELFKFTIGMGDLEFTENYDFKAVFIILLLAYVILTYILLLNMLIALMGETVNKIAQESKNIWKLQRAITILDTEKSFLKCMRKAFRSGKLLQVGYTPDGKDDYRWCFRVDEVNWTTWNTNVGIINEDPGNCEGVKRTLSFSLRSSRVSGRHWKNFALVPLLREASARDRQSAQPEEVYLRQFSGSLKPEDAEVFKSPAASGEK
Chain of ATP-dependent DNA helicase Q1 (Homo sapiens) (P46063 whole entry, looked up): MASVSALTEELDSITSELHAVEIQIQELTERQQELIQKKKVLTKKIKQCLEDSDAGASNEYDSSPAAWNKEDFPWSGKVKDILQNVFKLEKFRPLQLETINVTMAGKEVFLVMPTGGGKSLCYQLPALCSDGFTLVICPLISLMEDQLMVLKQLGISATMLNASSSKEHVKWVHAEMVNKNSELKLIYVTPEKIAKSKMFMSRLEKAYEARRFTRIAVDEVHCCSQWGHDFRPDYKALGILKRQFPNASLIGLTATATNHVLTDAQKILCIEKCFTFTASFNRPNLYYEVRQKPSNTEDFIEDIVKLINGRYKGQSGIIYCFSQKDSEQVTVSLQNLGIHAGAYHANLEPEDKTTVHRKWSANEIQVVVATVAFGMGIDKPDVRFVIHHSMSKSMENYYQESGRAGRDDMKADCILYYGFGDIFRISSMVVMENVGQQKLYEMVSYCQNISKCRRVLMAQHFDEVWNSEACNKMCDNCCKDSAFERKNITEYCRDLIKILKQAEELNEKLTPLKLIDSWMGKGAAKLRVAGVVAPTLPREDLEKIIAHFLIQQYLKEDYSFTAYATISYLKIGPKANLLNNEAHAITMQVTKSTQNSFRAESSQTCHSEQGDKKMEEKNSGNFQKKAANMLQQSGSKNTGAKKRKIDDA
Chain of RecQ-like DNA helicase BLM (Homo sapiens) (P54132 whole entry, looked up): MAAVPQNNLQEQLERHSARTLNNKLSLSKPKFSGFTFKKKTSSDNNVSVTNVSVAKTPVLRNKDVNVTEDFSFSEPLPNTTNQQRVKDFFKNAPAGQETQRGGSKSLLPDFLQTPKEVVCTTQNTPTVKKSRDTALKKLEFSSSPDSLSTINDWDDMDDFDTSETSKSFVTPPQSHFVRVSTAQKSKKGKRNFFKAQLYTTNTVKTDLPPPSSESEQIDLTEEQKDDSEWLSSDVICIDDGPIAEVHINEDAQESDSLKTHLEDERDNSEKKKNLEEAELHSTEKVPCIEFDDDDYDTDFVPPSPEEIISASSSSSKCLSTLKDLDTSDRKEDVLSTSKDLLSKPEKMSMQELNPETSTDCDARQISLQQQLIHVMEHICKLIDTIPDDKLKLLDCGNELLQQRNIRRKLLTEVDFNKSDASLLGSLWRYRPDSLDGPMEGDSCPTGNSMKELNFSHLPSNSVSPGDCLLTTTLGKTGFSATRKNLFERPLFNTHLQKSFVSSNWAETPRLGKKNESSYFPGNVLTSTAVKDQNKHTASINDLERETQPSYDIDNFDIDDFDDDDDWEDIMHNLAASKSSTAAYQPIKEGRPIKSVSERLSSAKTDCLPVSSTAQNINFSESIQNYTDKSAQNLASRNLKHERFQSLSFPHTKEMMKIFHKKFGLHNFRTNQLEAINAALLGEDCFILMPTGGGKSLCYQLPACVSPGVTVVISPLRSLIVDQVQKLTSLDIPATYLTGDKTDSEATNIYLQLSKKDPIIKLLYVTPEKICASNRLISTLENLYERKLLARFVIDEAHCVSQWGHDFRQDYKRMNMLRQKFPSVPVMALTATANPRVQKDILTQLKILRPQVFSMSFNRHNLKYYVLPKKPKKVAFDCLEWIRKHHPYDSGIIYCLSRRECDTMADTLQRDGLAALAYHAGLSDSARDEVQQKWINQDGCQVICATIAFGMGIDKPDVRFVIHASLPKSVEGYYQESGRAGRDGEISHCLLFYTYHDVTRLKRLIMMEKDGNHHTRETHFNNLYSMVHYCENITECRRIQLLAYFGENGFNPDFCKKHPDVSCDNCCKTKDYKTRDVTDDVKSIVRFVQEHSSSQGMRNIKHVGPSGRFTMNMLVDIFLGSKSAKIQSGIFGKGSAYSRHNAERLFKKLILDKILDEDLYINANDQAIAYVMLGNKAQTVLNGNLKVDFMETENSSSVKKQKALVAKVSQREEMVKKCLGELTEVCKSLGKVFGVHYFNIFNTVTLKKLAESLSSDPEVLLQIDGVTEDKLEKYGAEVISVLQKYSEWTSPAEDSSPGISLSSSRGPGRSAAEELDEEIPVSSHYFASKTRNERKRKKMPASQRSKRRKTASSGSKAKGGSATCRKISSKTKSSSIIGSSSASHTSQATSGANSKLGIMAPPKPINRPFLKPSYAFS

COc1[nH]c2ccc(F)cc2c1C(=O)OCC1CCN(CCNS(C)(=O)=O)CC1
active: [1] 7.94 µM | [2] 6.31 µM | [3] 7.08 µM | [4] 7.08 µM | [6] 10 µM | [7] 5.01 µM | [12] 14.7 µM | [13] 11.7 µM
inactive: all other assays above
